Only some compounds are listed: those with a hit (about 3.9% of all), similar ones and a draw of the others.
TPT1 inhibitor = C. albicans TPT1 enzyme inhibition; recombinant caTPT1, FP RNA substrate dephosphorylation; 300,000 tested, 0.81% active; inhibition, % at 5 µM;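 active = inhibition above the mean of all tested compounds plus 3 SD, set per screening campaign, cut at about 24% in these data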;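 note: plate controls were DMSO alone for no effect and ferristatin control at 100 nM for full effect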
SKKanGAS inh = SKKanGAS growth inhibition; 300,000 tested, 1.3% active; S. pyogenes SKKanGAS, kanamycin growth, BacTiter-Glo, 6 h; AID 1662; inhibition, % at 7.5 µM;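 active = mean replicate score, as percent of positive control median, at least 50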;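 note: strain carries kanamycin resistance gene driven by streptokinase promoter and grows in 40 µg/ml kanamycin; loss of luminescence reflects streptokinase promoter inhibition or plain growth inhibition; 0% = median of DMSO wells and 100% = positive control at its reference dose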
WT yeast gro inh = growth inhibition of WT yeast, mitochondrial fusion screen; inhibition, % at 10 µM; AID 1362; mitochondrial fusion phenotypic screen, WT strain; 190,000 tested, 2.1% active; in the data active = inhibition above about 58%; tested in S. cerevisiae
Platelet DG rel = modulates dense granule release in human platelets. human platelet-rich plasma, SFLLRN dense granule ATP release, luminescence. inhibition, %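 (compounds screened at 7.5 µM in platelet-rich plasma)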. 300,000 tested, 0.22% active. AID 1663;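 active = mean replicate score, as percent of positive control, at or above 50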
PHOSPHO1 inh = PHOSPHO1 (human) inhibition; Q8TCT1; recombinant PHOSPHO1, absorbance phosphatase assay; inhibition, % at 13.3 µM; 290,000 tested, 1.1% active; AID 1565; in the data active = inhibition above about 60%
Rtt109 Vps75 = blocks Candida albicans Rtt109/Vps75 acetyltransferase activity. Q5AAJ8. purified Rtt109/Vps75, ThioGlo CoA-SH fluorescence, 4 h. inhibition, % at 34.9 µM. 330,000 tested, 0.16% active;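 active = inhibition of at least 50% in every replicate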
Target sequence (Q5AAJ8 whole entry, looked up): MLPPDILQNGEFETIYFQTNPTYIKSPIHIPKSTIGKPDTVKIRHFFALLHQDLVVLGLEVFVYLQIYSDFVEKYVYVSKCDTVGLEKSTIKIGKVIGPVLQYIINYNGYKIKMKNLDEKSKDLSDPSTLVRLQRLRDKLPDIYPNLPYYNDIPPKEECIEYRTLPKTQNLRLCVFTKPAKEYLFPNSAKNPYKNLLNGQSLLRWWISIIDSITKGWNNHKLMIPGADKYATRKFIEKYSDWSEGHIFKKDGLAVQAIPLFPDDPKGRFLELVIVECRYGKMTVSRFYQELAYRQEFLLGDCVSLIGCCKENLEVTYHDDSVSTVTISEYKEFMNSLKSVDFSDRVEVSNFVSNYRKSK
The depositor's hits bear a star; . = no result shown; ! = a repeat was not active.

SMILES	TPT1 inhibitor	SKKanGAS inh	WT yeast gro inh	Platelet DG rel	PHOSPHO1 inh	Rtt109 Vps75
Fc1ccc(C2=CC(c3ccc(Br)o3)n3ncnc3N2)cc1 (centres undefined)	-69	.	-6	.	-2	4
CCOC(=O)N1CCN(C(=O)C(NC(=O)c2ccc(C(C)(C)C)cc2)C(C)C)CC1 (centres undefined)	.	.	.	.	.	4
CC1=[N+](C)c2ccc3ccccc3c2C1(C)C	2	3	79*	-2	9	.
CN(C)C(=O)CSc1nnc(CCNC(=O)OC(C)(C)C)o1	-1	3	11	2	2	-5
CCOC(=O)c1sc(NC(=O)CNCc2ccccn2)c(C(=O)OCC)c1C	-3	88*	.	-1	38	24
Cc1ccc(OCC(=O)c2ccc3c(c2)CCCC3)cc1C	1	.	58*	2	25	0
CCCC(=O)Nc1nc2ccc(OCC)cc2s1	1	-8	11	-7	-3	4
CCOC(=O)c1c(N)sc(=S)c2c1CCC2	-6	2	7	3	60*	7
O=[N+]([O-])c1cc(F)c2cccnc2c1O	1	40	.	-6	38	0
CCOc1cc(/C=N/NC(=O)c2ccc(CN3CCOCC3)cc2)ccc1OC	-6	0	-12	-3	-16	-7
Cc1nn(C(=O)C2CC2)c(C)c1Sc1ccc(Cl)cc1	-4	35	79*	-29	-2	-8
COc1ccc(/C=C/C(=O)NC(C)CCc2ccccc2)cc1 (centres undefined)	-2	-2	26	-7	-5	12
CC1(c2ccc(Cl)c(Cl)c2)NC(=S)N2C1NC(=S)N2c1ccccc1 (centres undefined)	1	13	7	9	89*	23
O=S(=O)(c1ccccc1)c1cnc(-c2ccccc2)nc1N1CCCCC1	-3	14	58*	-2	26	-9
CCNC(=S)N1CCN(C(c2ccccc2)c2ccccc2)CC1	1	-3	51	1	-26	6
CCCCCCCCOC(=O)c1c(CSC(=N)N)n(C)c2cc(Br)c(OC(C)=O)cc12	0	75*	.	3	-33	.
FC(F)(F)c1nc(-c2cccs2)ncc1-c1nnnn1-c1ccc(Cl)cc1	0	12	77*	-2	-7	-1
Cc1sc2ncnc(N3CCC(C(=O)NCC(=O)Nc4ccc(F)c(F)c4)CC3)c2c1C	0	53*	.	19	34	7
CC(C)(C)CC(=O)N1CCN(c2ccc(S(=O)(=O)N3CCOCC3)cc2[N+](=O)[O-])CC1	.	.	.	.	.	2
CC(=O)Nc1nc2ccccc2n1Cc1ccccc1Cl	-1	52*	.	-1	32	-4
COc1ccc(C2c3ccsc3CCN2C(=O)C(C)(C)C)cc1 (centres undefined)	-3	50*	.	-4	47	1
NS(=O)(=O)c1ccc(N/N=C2/CCCCC2C2CCCCC2)c([N+](=O)[O-])c1 (centres undefined)	1	77*	96*	-6	-8	3
COCCNC(=S)N/N=C(\C)c1ccc(O)cc1	3	3	-2	14	-3	4
CCOCc1c(C(=O)OCC(=O)Nc2ccccc2C(N)=O)oc2ccccc12	.	.	.	.	.	-3
COc1ccc(NC(=O)CN(C)C(=O)c2cccc(S(=O)(=O)Nc3ccc(F)cc3)c2)cc1	.	.	.	.	.	5
SMILES	TPT1 inhibitor	SKKanGAS inh	WT yeast gro inh	Platelet DG rel	PHOSPHO1 inh	Rtt109 Vps75
COC(=O)c1cc2occc2n1Cc1ccc(Cl)cc1	0	-3	35	2	64*	-2
Cc1occc1C(=O)NNC(=S)Nc1cccc([N+](=O)[O-])c1	2	-2	10	5	88*	17
Cc1nonc1C1CCCN1Cc1cn[nH]c1-c1ccc(-c2ccccc2)cc1 (centres undefined)	-1	13	58*	-26	22	9
Cc1n[nH]c(=S)c2nn(-c3ccccc3F)c(C)c12	.	-3	.	-2	65*	-14
C=CCn1c(SCC(N)=O)nc(C)cc1=O	0	-1	61*	5	-18	-30
Cc1ccc(NC(=S)NCc2ccc3c(c2)OCO3)cc1C	-1	1	61*	1	-17	-7
Cc1ccc(Cn2c(/C=C/c3ccco3)nc3ccccc32)cc1	20	31	57	-2	-2	3
N#Cc1c(-c2ccccc2)c(C#N)c2nc3ccccc3n2c1N	14	13	8	6	3	3
COc1ccc(NC(=O)c2nc3nc(C)cc(C(F)F)n3n2)cc1OC	-4	-7	10	68*	22	0
Cc1ccc(C(=O)Nc2ccccc2Sc2ccccc2)cc1	-2	8	-7	5	-11	1
Cc1nc(C(=O)N2CCc3c([nH]c4ccccc34)C2c2ccccn2)cs1 (centres undefined)	-5	-1	-14	4	-12	7
O=C1COc2ccc(S(=O)(=O)CCC(=O)NC3CCCCC3)cc2N1	0	-2	.	8	54	-2
CCN(C(=O)c1ccc2c(Cl)c3c(nc2c1)CCC3)c1ccc(C)c(C)c1	0	27	94*	1	4	-5
COc1ccccc1-c1cc(C(F)(F)F)nc(NCc2ccco2)n1	-1	20	60*	-3	37	-6
O=C(Nc1nnc(C2CC2)s1)c1cncc(Br)c1	.	.	.	.	.	-1
COc1ccc(Cl)cc1NC(=O)CN(C)C(=O)C1COc2ccccc2O1 (centres undefined)	.	.	.	.	.	-5
Cc1ccc(C)c(NC(=O)CSc2nc3nc(-c4cccs4)cc(C(F)(F)F)c3c(=O)[nH]2)c1	0	57*	.	-4	6	-8
O=C(Nc1nc2c(F)cc(F)cc2s1)c1ccc([N+](=O)[O-])o1	-6	16	.	3	36	-2
O=C1COc2ccc(C(=O)CSc3nnc(Cc4cccs4)n3-c3ccccc3)cc2N1	-2	1	6	11	33	5
Nc1oc2ccccc2c1C(=O)Cc1ccccc1O[C@@H]1O[C@H](CO)[C@@H](O)[C@H](O)[C@H]1O	-4	-2	.	-5	.	-5
CCCCCC(=O)Nc1cc(N(C)C)nc2ccccc12	0	4	64*	8	6	-11
CCOC(=O)c1cnc(-n2nc(C)cc2C)nc1NNc1cc(-c2ccccc2)nc(C)n1	1	103*	-3	-13	-19	.
Cc1cc(C)cc(-n2c(C)cc(/C=N/NC(=O)CN(c3c(C)cccc3C)S(C)(=O)=O)c2C)c1	0	15	60*	-14	-1	-9
O=C(CSc1nnc2ccccn12)c1ccc(Cl)cc1	-2	-16	2	-7	-12	1
